Assay results: PubChem BioAssay (Tox21)
Inconclusive results are not listed. Active and inactive are the calls of the source. Unless noted, calls come from the whole dose curve; as a rule, active = well fitted curve in the direction sought with a large enough effect in the repeat runs; inconclusive = weak or mixed curves; inactive = no such curve, though single readings can be large; an effect the other way counts as inactive or inconclusive.

Columns and labels:
[1] = target: Aryl hydrocarbon receptor (Homo sapiens) (UniProt P35869); assay: qHTS assay to identify small molecule that activate the aryl hydrocarbon receptor (AhR) signaling pathway (AID 743085);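 note: HG2L7.5c1 human HepG2 liver cells with stably integrated DRE-driven firefly reporter; series mostly up to about 70 µM; nearly all actives have a fitted effect of over 15% in size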
Aryl hydrocarbon receptor (Homo sapiens), sequence (P35869 whole entry, looked up): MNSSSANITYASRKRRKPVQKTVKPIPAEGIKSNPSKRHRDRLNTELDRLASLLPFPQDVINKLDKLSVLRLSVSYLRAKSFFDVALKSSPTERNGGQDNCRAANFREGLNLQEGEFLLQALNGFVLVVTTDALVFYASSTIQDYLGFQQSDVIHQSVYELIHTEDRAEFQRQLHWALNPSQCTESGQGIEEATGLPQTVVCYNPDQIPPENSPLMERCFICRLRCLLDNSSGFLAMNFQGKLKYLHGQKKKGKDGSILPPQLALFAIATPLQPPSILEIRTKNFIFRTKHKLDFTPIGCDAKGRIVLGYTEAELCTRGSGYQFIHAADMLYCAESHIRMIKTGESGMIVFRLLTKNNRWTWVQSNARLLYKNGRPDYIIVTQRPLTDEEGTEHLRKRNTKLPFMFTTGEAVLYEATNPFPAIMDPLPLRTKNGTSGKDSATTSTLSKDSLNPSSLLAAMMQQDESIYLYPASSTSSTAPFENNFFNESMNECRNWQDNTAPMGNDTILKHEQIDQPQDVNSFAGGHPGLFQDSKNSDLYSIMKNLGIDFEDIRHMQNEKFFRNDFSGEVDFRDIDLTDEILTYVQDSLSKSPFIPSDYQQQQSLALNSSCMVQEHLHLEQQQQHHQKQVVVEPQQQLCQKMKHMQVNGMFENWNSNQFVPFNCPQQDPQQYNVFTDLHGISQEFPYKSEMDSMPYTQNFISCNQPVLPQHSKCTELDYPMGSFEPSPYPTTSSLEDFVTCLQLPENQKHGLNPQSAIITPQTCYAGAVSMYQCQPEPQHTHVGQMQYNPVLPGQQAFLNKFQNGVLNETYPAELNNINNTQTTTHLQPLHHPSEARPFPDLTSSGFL
Method in brief: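 A multiplexed format paired cell viability (CellTiter-Fluor fluorescence) with AhR-dependent luciferase output (ONE-Glo luminescence) in the same wells of HepG2 DRE-luc cells after 24 h compound exposure at 37C.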

[2] = qHTS assay to identify small molecule that activate the aryl hydrocarbon receptor (AhR) signaling pathway - cell viability counter screen (AID 743086);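 note: HepG2 liver cells carrying the AhR DRE luciferase reporter; series mostly up to about 70 µM; nearly all actives have a fitted effect of over 45% in size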
Method in brief: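 HepG2-AhR-luc (HG2L7.5c1) cells, 4000/well, were preincubated 5 h at 37C, exposed to compound in qHTS format for 24 hr at 37C, then given CellTiter-Fluor for 30 min; viability was read as fluorescence in the reporter wells.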

[3] = target: Peroxisome proliferator-activated receptor gamma (Homo sapiens) (UniProt P37231); assay: qHTS assay to identify small molecule agonists of the peroxisome proliferator-activated receptor gamma (PPARg) signaling pathway (AID 743094; active = well fitted activation curve with a large enough effect in the signal ratio in the repeat runs, not every such curve was filed as active; the % refers to the signal ratio)
Peroxisome proliferator-activated receptor gamma (Homo sapiens), sequence (P37231 whole entry, looked up): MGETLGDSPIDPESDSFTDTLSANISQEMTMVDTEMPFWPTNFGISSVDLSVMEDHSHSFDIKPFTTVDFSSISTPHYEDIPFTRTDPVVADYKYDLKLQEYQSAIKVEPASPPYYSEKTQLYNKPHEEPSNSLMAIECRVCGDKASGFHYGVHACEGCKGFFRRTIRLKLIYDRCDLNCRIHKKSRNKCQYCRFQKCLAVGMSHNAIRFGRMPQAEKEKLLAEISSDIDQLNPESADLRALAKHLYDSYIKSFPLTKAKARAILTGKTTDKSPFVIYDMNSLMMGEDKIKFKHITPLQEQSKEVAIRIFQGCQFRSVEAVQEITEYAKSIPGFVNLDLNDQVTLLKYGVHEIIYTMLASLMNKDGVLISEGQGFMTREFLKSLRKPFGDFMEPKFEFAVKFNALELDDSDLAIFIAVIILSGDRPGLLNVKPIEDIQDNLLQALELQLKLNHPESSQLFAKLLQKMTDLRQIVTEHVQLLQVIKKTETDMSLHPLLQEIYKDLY
Method in brief: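 Reporter activation was scored by fluorescence of cleaved LiveBLAzer B/G substrate (1 h, room temperature) in PPARg-bla HEK293H cells previously treated 17 h at 37C with DMSO-dissolved compounds.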

[4] = target: Peroxisome proliferator-activated receptor gamma (Homo sapiens) (UniProt P37231); assay: qHTS assay to identify small molecule antagonists of the peroxisome proliferator-activated receptor gamma (PPARg) signaling pathway (AID 743191; calls by dose curve; note: series mostly up to about 63 µM; nearly all actives have a fitted effect of over 30% in size)
Method in brief: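 GeneBLAzer PPARg UAS-bla HEK293H cells carrying a UAS-driven beta-lactamase reporter were plated at 3000 cells/well, preincubated 5 h at 37C, then given compound for 17 h at 37C; LiveBLAzer B/G FRET substrate was read after 1 h at room temperature.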

[5] = qHTS assay to identify small molecule antagonists of the peroxisome proliferator-activated receptor gamma (PPARg) signaling pathway - cell viability counter screen (AID 743194); note: nearly all actives have a fitted effect of over 55% in size
Method in brief: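 PPARg-UAS-bla HEK293H cells were plated, rested 5 h at 37 C, then treated with compounds plus rosiglitazone (50 nM final) for 17 h at 37 C; viability was then read by CellTiter-Glo luminescence after 30 min at room temperature.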

[6] = qHTS assay for small molecule agonists of the antioxidant response element (ARE) signaling pathway (AID 743202; active = well fitted activation curve with a large enough effect in the signal ratio in the repeat runs, not every such curve was filed as active; the % refers to the signal ratio)
Method in brief: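 Following a 16 h, 37 C exposure of reporter HepG2 cells (ARE-driven beta-lactamase, 2,000 cells/well) to compounds, FRET substrate was applied for 2 h at room temperature and fluorescence intensity recorded.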

[7] = qHTS assay for small molecule agonists of the antioxidant response element (ARE) signaling pathway - cell viability counter screen (AID 743203; calls by dose curve; note: nearly all actives have a fitted effect of over 55% in size)
Method in brief: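 Viability counter screen: stably transfected ARE-bla HepG2 line, 16 hrs compound exposure at 37C/5% CO2, ATP-based CellTiter-Glo luminescence measured in the reporter wells.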

[8] = qHTS assay for small molecule activators of the heat shock response signaling pathway - cell viability counter screen (AID 743209); note: nearly all actives have a fitted effect of over 50% in size
Method in brief: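 Viability of HSE-bla HeLa cells is measured with CellTiter-Glo in the wells already used for the reporter read. Compound exposure lasts 5 h at 37 C, and luminescence is read after 30 min at room temperature.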

[9] = qHTS assay for small molecule activators of the heat shock response signaling pathway (AID 743210; active = well fitted activation curve with a large enough effect in the signal ratio in the repeat runs, with a control signal flat, not every such curve was filed as active; the % refers to the signal ratio; note: series mostly up to about 63 µM)
Method in brief: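 Heat shock element–beta-lactamase HeLa reporter cells; qHTS with compounds for 5 h at 37 C; detection by FRET substrate fluorescence after 2.5 h at RT.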

[10] = qHTS assay to identify small molecule agonists of the peroxisome proliferator-activated receptor delta (PPARd) signaling pathway - cell viability counter screen (AID 743211); note: nearly all actives have a fitted effect of over 55% in size
Method in brief: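 Tox21 library compounds, delivered in DMSO, were incubated 17 h with PPARd-bla HEK293H cells; cytotoxicity was taken from CellTiter-Glo luminescence read 30 min after reagent addition.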

[11] = target: Peroxisome proliferator-activated receptor delta (Homo sapiens) (UniProt Q03181); assay: qHTS assay to identify small molecule agonists of the peroxisome proliferator-activated receptor delta (PPARd) signaling pathway (AID 743212; calls by dose curve)
Peroxisome proliferator-activated receptor delta (Homo sapiens), sequence (Q03181 whole entry, looked up): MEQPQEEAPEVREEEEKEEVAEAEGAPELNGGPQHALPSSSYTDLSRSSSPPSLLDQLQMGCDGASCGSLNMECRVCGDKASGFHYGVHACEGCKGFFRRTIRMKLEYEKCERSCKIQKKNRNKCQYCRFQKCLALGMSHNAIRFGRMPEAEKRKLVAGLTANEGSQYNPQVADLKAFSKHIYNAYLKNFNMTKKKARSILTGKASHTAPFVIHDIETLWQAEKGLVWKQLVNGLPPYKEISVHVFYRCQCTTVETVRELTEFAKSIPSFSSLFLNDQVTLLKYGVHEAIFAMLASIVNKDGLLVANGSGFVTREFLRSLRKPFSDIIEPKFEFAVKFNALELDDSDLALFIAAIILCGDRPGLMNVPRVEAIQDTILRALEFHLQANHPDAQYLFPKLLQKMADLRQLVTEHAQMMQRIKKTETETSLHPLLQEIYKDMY
Method in brief: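 Beta-lactamase reporter read by fluorescence (LiveBLAzer B/G FRET, 2 h, room temperature). Test agents, in DMSO, incubated at 37 C with PPARd-bla HEK293H cells.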

[12] = qHTS assay to identify small molecule antagonists of the peroxisome proliferator-activated receptor delta (PPARd) signaling pathway - cell viability counter screen (AID 743213); note: nearly all actives have a fitted effect of over 50% in size
Method in brief: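 Cytotoxicity counter screen: CellTiter-Glo luminescence read 30 min after addition, in the same wells as the reporter assay. There, PPARd UAS-bla HEK293H cells (3000/well) were treated 17 h at 37 C with compound and 300 nM L165041.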

[13] = target: Peroxisome proliferator-activated receptor delta (Homo sapiens) (UniProt Q03181); assay: qHTS assay to identify small molecule antagonists of the peroxisome proliferator-activated receptor delta (PPARd) signaling pathway (AID 743215; active = well fitted inhibition curve with a large enough effect in the signal ratio in the repeat runs, not every such curve was filed as active; the % refers to the signal ratio;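 note: cells stimulated with agonist L165041 at 300 nM final during compound exposure; series mostly up to about 62 µM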)
Method in brief: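 Plated HEK293H PPARd-bla cells rested 5 h at 37 C and 5% CO2. Compound, then agonist L165041 at 300 nM final, was added; 17 h at 37 C followed. Substrate loading, 2 h room temperature, fluorescence measured.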

[14] = qHTS assay to identify small molecule agonists of the farnesoid-X-receptor (FXR) signaling pathway - cell viability counter screen (AID 743218); note: nearly all actives have a fitted effect of over 45% in size
Method in brief: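 Viability of FXR-bla HEK 293T cells is measured by ATP-based CellTiter-Glo luminescence following 16 h compound treatment at 37 C and a prior 2 h room-temperature beta-lactamase substrate step.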

[15] = qHTS assay to identify small molecule antagonists of the farnesoid-X-receptor (FXR) signaling pathway - cell viability counter screen (AID 743221; active = well fitted cell-killing curve with a large enough effect in the repeat runs, not every such curve was filed as active; note: nearly all actives have a fitted effect of over 50% in size)
Method in brief: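 Cytotoxicity is taken from ATP luminescence (CellTiter-Glo, 30 min, room temperature) in FXR-bla HEK 293T cells previously incubated 16 h at 37 C with compound and chenodeoxycholic acid at 50 uM final.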

[16] = target: Vitamin D3 receptor (Homo sapiens) (UniProt P11473); assay: qHTS assay to identify small molecule agonists of the vitamin D receptor (VDR) signaling pathway (AID 743222; calls by dose curve)
Vitamin D3 receptor (Homo sapiens), sequence (P11473 whole entry, looked up): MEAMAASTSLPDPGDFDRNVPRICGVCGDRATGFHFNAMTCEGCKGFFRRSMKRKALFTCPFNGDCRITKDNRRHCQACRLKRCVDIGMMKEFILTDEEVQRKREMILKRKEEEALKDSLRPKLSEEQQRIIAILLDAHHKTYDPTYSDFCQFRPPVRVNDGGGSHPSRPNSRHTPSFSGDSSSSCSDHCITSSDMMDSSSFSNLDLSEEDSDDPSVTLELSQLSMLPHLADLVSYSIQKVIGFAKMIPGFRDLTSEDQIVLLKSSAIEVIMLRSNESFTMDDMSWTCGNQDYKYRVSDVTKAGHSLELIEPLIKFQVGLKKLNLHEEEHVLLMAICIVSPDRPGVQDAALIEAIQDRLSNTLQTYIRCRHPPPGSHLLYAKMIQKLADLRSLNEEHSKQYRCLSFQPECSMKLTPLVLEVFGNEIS
Method in brief: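 Fluorescence from cleaved LiveBLAzer B/G FRET substrate served as readout. VDR-bla cells had been treated 16 h at 37C with test compounds in DMSO, following a 4 h settling period, and substrate was loaded for 2 h at RT.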

[17] = qHTS assay to identify small molecule agonists of the vitamin D receptor (VDR) signaling pathway - cell viability counter screen (AID 743224); note: series mostly up to about 63 µM; nearly all actives have a fitted effect of over 50% in size
Method in brief: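 Compounds were pin-transferred onto VDR-bla cells plated 4 h earlier; following 16 h incubation at 37C, cell viability was quantified by CellTiter-Glo luminescence after 30 min at room temperature.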

[18] = target: Bile acid receptor (Homo sapiens) (UniProt Q96RI1); assay: qHTS assay to identify small molecule antagonists of the farnesoid-X-receptor (FXR) signaling pathway (AID 743217; active = well fitted inhibition curve with a large enough effect in the signal ratio in the repeat runs, not every such curve was filed as active; the % refers to the signal ratio)
Bile acid receptor (Homo sapiens), sequence (Q96RI1 whole entry, looked up): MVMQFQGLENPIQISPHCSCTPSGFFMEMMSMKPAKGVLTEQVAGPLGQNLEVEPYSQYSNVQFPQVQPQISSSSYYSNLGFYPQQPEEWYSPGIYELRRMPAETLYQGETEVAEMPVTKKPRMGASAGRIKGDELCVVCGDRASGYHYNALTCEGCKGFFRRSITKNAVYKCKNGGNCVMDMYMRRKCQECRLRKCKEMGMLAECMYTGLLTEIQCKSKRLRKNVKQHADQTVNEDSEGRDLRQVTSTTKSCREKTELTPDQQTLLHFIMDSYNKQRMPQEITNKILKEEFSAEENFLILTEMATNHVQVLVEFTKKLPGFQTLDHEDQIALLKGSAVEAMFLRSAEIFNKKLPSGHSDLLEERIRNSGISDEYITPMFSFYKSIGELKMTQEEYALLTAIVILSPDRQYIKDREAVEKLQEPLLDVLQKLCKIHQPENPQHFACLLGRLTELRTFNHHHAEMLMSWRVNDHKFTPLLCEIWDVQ
Method in brief: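 Screen of the Tox21 10K library in quantitative HTS format using FXR-UAS-bla HEK 293T reporter cells. Agonist chenodeoxycholic acid, 50 uM final, added with compounds; 16 h incubation at 37 °C; beta-lactamase FRET fluorescence measured.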

[19] = target: Bile acid receptor (Homo sapiens) (UniProt Q96RI1); assay: qHTS assay to identify small molecule agonists of the farnesoid-X-receptor (FXR) signaling pathway (AID 743220; active = well fitted activation curve with a large enough effect in the signal ratio in the repeat runs, not every such curve was filed as active; the % refers to the signal ratio)
Method in brief: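 FXR-UAS-bla HEK 293T cells carrying a UAS-driven beta-lactamase reporter were plated for 5 h at 37C/5% CO2, then exposed to DMSO-dissolved Tox21 10K compounds for 16 h at 37C. A LiveBLAzer B/G FRET substrate was loaded for 2 h at room temperature before fluorescence reading.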

[20] = target: Vitamin D3 receptor (Homo sapiens) (UniProt P11473); assay: qHTS assay to identify small molecule antagonists of the vitamin D receptor (VDR) signaling pathway (AID 743223; active = well fitted inhibition curve with a large enough effect in the signal ratio in the repeat runs, not every such curve was filed as active; the % refers to the signal ratio)
Method in brief: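 Quantitative HTS in VDR-bla reporter cells stimulated with 1alpha,25-dihydroxyvitamin D3, 3 nM final. Compound exposure 16 h, 37C, 5% CO2. Read-out: beta-lactamase FRET substrate fluorescence, 2 h RT.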

Measured: Potency

CCOC(=O)OCC
not listed: [17] | [18] | [19] | [20]
inactive: all other assays above

c1cnc2c(n1)CCCC2
not listed: [13] | [18] | [19] | [20]
inactive: all other assays above

CC(C)CCCCCCOC(=O)CCCCC(=O)OCCCCCCC(C)C
not listed: [6]
inactive: all other assays above

CC(C)OCC1CO1 (stereo not given)
not listed: [7] | [9] | [19]
inactive: all other assays above

CC(C)CCCC(=O)O
not listed: [6] | [13] | [18] | [19] | [20]
inactive: all other assays above

OC(CCCN1CCCCC1)(c1ccccc1)c1ccccc1
not listed: [14] | [18] | [19] | [20]
inactive: all other assays above

CC(=O)Nc1ccccc1C
not listed: [8] | [17] | [18] | [19] | [20]
inactive: all other assays above

O=C1NCCN1
not listed: [7] | [8] | [9] | [20]
inactive: all other assays above
